From PubChem BioAssay (Tox21)
Results filed as inconclusive are left out. Entries that show only a call come without a potency. Values without a mark were called inactive. Activity calls are given as the source filed them. Unless noted, calls come from the whole dose curve; as a rule, active = well fitted curve in the direction sought with a large enough effect in the repeat runs; inconclusive = weak or mixed curves; inactive = no such curve, though single readings can be large; an effect the other way counts as inactive or inconclusive.

Legend:
[1] = qHTS assay to identify small molecule agonists of the vitamin D receptor (VDR) signaling pathway - cell viability counter screen (AID 743224); note: nearly all actives have a fitted effect of over 50% in size; note: potency is the fitted concentration of half-maximal effect
Procedure, shortened: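 VDR-bla cells, 4 h after plating, exposed to compounds for 16 h at 37C; viability then read in the same wells as CellTiter-Glo luminescence after 30 min at room temperature, following the bla FRET read.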

[2] = qHTS assay to identify small molecule antagonists of the vitamin D receptor (VDR) signaling pathway - cell viability counter screen (AID 743225); note: nearly all actives have a fitted effect of over 50% in size; note: potency is the fitted concentration of half-maximal effect
Procedure, shortened: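 Read-out: CellTiter-Glo luminescence measured 30 min after reagent addition at room temperature. Cells were VDR-bla HEK 293T exposed 16 h at 37C, 5% CO2, to compound with 3 nM final calcitriol agonist.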

[3] = qHTS assay to identify small molecule agonists of the NFkB signaling pathway (AID 1159509; active = well fitted curve in the direction sought with a large enough effect in the signal ratio in the repeat runs, not every such curve was filed as active; the % refers to the signal ratio; note: series mostly up to about 61 µM)
Procedure, shortened: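 ME-180 NFkB-bla, 2,000 cells/well, overnight plating; cpd pinned in DMSO, 5 h 37 C; B/G FRET substrate 1.5 h RT; ex 405, em 460/530 nm.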

[4] = qHTS assay to identify small molecule agonists of the endoplasmic reticulum stress response signaling pathway (AID 1159516; active = well fitted activation curve with a large enough effect in the signal ratio in the repeat runs, not every such curve was filed as active; the % refers to the signal ratio)
Procedure, shortened: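 CellSensor ESRE-bla HeLa cells, 1,500 per well, plated overnight, then exposed to compounds for 5 hr at 37 C. Beta-lactamase reporter read with LiveBLAzer B/G FRET substrate after 2 hr at room temperature, 405 nm excitation, 460 and 530 nm emission.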

[5] = qHTS assay to identify small molecule agonists of the endoplasmic reticulum stress response signaling pathway - cell viability counter screen (AID 1159517; calls by dose curve;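 note: HeLa cells carrying an ER stress response element beta-lactamase reporter; series mostly up to about 61 µM; nearly all actives have a fitted effect of over 50% in size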)
Procedure, shortened: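 HeLa cells carrying an ESRE-driven beta-lactamase reporter receive compound for 5 hr at 37 C. Cell viability is then gauged with CellTiter-Glo by luminescence, 30 min at room temperature.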

[6] = qHTS assay to identify small molecule antagonists of the retinoid-related orphan receptor gamma (ROR-gamma) signaling pathway - cell viability counter screen (AID 1159520); note: nearly all actives have a fitted effect of over 50% in size
Procedure, shortened: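 Cytotoxicity was read from cellular ATP (CellTiter-Glo luminescence) after 16 hr at 37 C with 1 uM doxycycline induction. The inducer was added 2 hr after compound transfer to Tet-on ROR gamma CHO cells.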

[7] = qHTS assay to identify small molecule agonists of the AP-1 signaling pathway - cell viability counter screen (AID 1159525; calls by dose curve; note: nearly all actives have a fitted effect of over 55% in size; note: potency is the fitted concentration of half-maximal effect)
Procedure, shortened: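 Luminescent ATP readout (Cell Titer Glo, 30 min RT), normalised to DMSO and tetra n-octyl ammonium bromide controls. Cells were ME-180 AP-1-bla in 0.5% dialyzed FBS Opti-MEM, with a 5 h, 37 °C compound exposure.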

[8] = target: Retinoic acid receptor RXR-alpha (Homo sapiens) (UniProt P19793); test: qHTS assay to identify small molecule agonists of the RXR signaling pathway (AID 1159527; calls by dose curve; note: nearly all actives have a fitted effect of over 35% in size)
Sequence of Retinoic acid receptor RXR-alpha (Homo sapiens) (P19793 whole entry, looked up): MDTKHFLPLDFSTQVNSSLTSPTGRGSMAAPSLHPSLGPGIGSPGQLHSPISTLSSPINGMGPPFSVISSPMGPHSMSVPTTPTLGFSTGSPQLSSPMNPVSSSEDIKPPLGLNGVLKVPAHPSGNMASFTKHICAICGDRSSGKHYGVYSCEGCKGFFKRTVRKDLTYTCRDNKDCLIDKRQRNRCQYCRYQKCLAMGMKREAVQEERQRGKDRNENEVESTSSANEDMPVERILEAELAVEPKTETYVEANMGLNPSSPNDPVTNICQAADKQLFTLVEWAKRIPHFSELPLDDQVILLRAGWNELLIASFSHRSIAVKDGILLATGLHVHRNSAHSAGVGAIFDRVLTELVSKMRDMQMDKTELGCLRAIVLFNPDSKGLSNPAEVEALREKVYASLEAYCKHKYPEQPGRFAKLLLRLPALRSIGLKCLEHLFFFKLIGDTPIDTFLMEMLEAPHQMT
Procedure, shortened: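 Read-out: beta-lactamase FRET ratio (405 nm excitation, 460 and 530 nm emission) after 2 hr substrate loading at room temperature. Cells were RXR-alpha-UAS-bla HEK 293T treated with compounds for 16 hr in 2% charcoal-stripped FBS medium.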

[9] = qHTS assay to identify small molecule agonists of the RXR signaling pathway - cell viability counter screen (AID 1159529); note: nearly all actives have a fitted effect of over 50% in size; note: potency is the fitted concentration of half-maximal effect
Procedure, shortened: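 HEK 293T RXRa-bla cells, 2% CS-FBS; 5 h settle; cpd 16 h 37 C, 5% CO2; CellTiter-Glo 30 min RT, luminescence. Tetraoctyl ammonium bromide as positive control.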

[10] = qHTS assay to identify small molecule antagonists of the retinoid acid receptor (RAR) signaling pathway - cell viability counter screen (AID 1159551); note: nearly all actives have a fitted effect of over 35% in size; note: potency is the fitted concentration of half-maximal effect
Procedure, shortened: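 C3RL4 RARE-luciferase cells, 1,000/well, incubated overnight, then dosed with compound plus 1 uM retinol (final). After 6 hr at 37 C, viability read by CellTiter-Glo ATP luminescence following 30 min at room temperature.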

[11] = qHTS assay to identify small molecule antagonists of the retinoic acid receptor (RAR) signaling pathway (AID 1159552; note: nearly all actives have a fitted effect of over 50% in size; note: potency is the fitted concentration of half-maximal effect)
Procedure, shortened: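 Cells of the C3RL4 line were seeded, incubated overnight, then dosed with compounds in DMSO followed immediately by retinol (1 uM final). Six hours later luciferase detection reagent went in; signal was measured after 30 min at RT.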

[12] = target: Nuclear receptor ROR-gamma (Homo sapiens) (UniProt P51449); test: qHTS assay to identify small molecule antagonists of the retinoid-related orphan receptor gamma (ROR-gamma) signaling pathway (AID 1159521; note: nearly all actives have a fitted effect of over 50% in size; note: potency is the fitted concentration of half-maximal effect)
Procedure, shortened: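 CHO Tet-on RORγ, RORE-luc reporter. Cpd 2 h pre-incubation, then dox hyclate 1 uM final, 16 h, 37 C/5% CO2. ONE-Glo luminescence; decrease = antagonist.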

[13] = qHTS assay to identify small molecule agonists of the AP-1 signaling pathway (AID 1159526; calls by dose curve)
[14] = qHTS assay to identify small molecule agonists of the retinoic acid receptor (RAR) signaling pathway (AID 1159553)
Procedure, shortened: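 C3RL4 RARE-luciferase cells were seeded at 1,000/well and grown overnight at 37 C, then exposed to compounds for 6 hr at 37 C, 5% CO2. Luciferase reagent was added and luminescence was read after 30 min at room temperature.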

[15] = qHTS assay to identify small molecule agonists of the NFkB signaling pathway - cell viability counter screen (AID 1159515; calls by dose curve; note: nearly all actives have a fitted effect of over 55% in size; note: potency is the fitted concentration of half-maximal effect)
Procedure, shortened: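 NFkB-bla ME-180 cells, 2,000/well, plated overnight at 37 C; compound added for 5 hr at 37 C. Viability read in the same wells as the bla reporter, by CellTiter-Glo luminescence after 30 min at room temperature.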

[16] = qHTS assay to identify small molecule antagonists of the estrogen related receptor (ERR) signaling pathway - cell viability counter screen (AID 1224818);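 note: series mostly up to about 46 µM; viability measured after 17.5 h of compound exposure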
Procedure, shortened: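 ERR cells, 2,000 per well, compound added after 6 h and incubated 17.5 h at 37 C. Viability read by CellTiter-Fluor fluorescence after a further 30 min at 37 C.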

[17] = qHTS assay to identify small molecule antagonists of the estrogen related receptor (ERR) signaling pathway (AID 1224819)
Procedure, shortened: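 ERR reporter cell line (NTP) plated at 2,000 cells/well, settled 6 h at 37C/5% CO2, then exposed to LOPAC compounds for 18 h at 37C. One-Glo luciferase luminescence read after 30 min at room temperature.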

[18] = qHTS assay to identify small molecule agonists of the estrogen related receptor (ERR) signaling pathway (AID 1224820)
Procedure, shortened: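 Cells: ERR line from NTP, 2,000/well. Pre-incubation 6 h, 37 C/5% CO2. Compound (DMSO) pin transfer, 18 h 37 C. One-Glo, 30 min RT, luminescence.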

[19] = tested on: estrogen-related receptor alpha (ERRalpha) with PGC-1alpha coactivator, human; test: qHTS assay to identify small molecule antagonists of the estrogen related receptor signaling pathway with the pleiotropic PPARgamma coactivator (PGC) (AID 1224821; calls by dose curve)
Procedure, shortened: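 Luminescent read-out (One-Glo, 30 min at room temperature) following 18 h treatment of PGC/ERR cells at 37 C with compounds delivered in DMSO. Cells had settled 6 h at 37 C/5% CO2 before dosing.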

[20] = qHTS assay to identify small molecule agonists of the estrogen related receptor signaling pathway with the pleiotropic PPARgamma coactivator (PGC) (AID 1224823)
Procedure, shortened: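 Steps: plate PGC/ERR cells at 2,000 cells/well; incubate 6 h, 37 C/5% CO2; pin-transfer compounds (DMSO); incubate 18 h, 37 C; add One-Glo; 30 min RT; read luminescence.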

| SMILES | Potency [1] | Potency [2] | outcome [3] | outcome [4] | Potency [5] | Potency [6] | Potency [7] | Potency [8] | Potency [9] | Potency [10] | Potency [11] | Potency [12] | outcome [13] | Potency [14] | Potency [15] | outcome [16] | outcome [17] | outcome [18] | Potency [19] | outcome [20] |
| --- | --- | --- | --- | --- | --- | --- | --- | --- | --- | --- | --- | --- | --- | --- | --- | --- | --- | --- | --- | --- |
| O=C(CBr)c1ccccc1 | inactive | inactive | inactive | inactive | inactive | inactive | inactive | inactive | inactive | inactive | inactive | – | – | – | – | – | – | – | – | – |
| CO/N=C(/C(=O)OC)c1ccccc1COc1ccccc1C | – | – | inactive | inactive | inactive | – | inactive | – | – | – | 7.7 µM (active) | 2.73 µM (active) | inactive | inactive | – | – | – | – | – | – |
| CC(Cl)Cl | inactive | inactive | inactive | inactive | inactive | inactive | inactive | – | inactive | inactive | inactive | – | inactive | inactive | – | – | – | – | – | – |
| Clc1cccc(SC2CCNCC2)n1 | inactive | – | inactive | inactive | inactive | inactive | inactive | inactive | inactive | inactive | inactive | inactive | inactive | inactive | – | – | – | – | – | – |
| IC(I)=C(I)I | 11 µM (active) | 17.4 µM (active) | inactive | – | – | – | 24.5 µM (active) | – | 12.3 µM (active) | 30.6 µM (active) | 2.73 µM (active) | 2.73 µM (active) | – | – | 54.9 µM (active) | – | – | – | – | – |
| CC(=O)c1cc2c(cc1C)C(C)(C)C(C)CC2(C)C (centres undefined) | 49 µM (active) | inactive | inactive | – | – | inactive | 49 µM (active) | – | 43.6 µM (active) | – | – | – | – | – | inactive | – | – | – | – | – |
| Cc1cc(=O)[nH]o1 | inactive | inactive | inactive | – | – | – | inactive | inactive | inactive | inactive | – | inactive | inactive | – | inactive | – | – | – | – | – |
| CCCCOC(=O)c1ccccc1C(=O)OCc1ccccc1 | inactive | inactive | inactive | inactive | inactive | inactive | inactive | – | inactive | inactive | inactive | – | inactive | inactive | – | inactive | inactive | inactive | inactive | inactive |
| c1ccoc1 | inactive | inactive | inactive | inactive | inactive | inactive | inactive | inactive | inactive | inactive | – | inactive | inactive | – | – | – | – | – | – | – |
